PLC-gamma1 inh = blocks human PLC-gamma1 enzyme activity; inhibition, % at 12.2 µM; 370,000 tested, 0.84% active; purified PLC-gamma1, fluorogenic substrate, fluorescence; in the data active means inhibition above about 9.5%
MBD2 DNA inh = MBD2-methylated oligo binding inhibition; Q9UBB5; TR-FRET, MBD2 binding to methylated oligonucleotide; inhibition, % at 4.4 µM; 370,000 tested, 0.31% active; AID 686964; in the data active means inhibition above about 13%
Target sequence (Q9UBB5 whole entry, looked up): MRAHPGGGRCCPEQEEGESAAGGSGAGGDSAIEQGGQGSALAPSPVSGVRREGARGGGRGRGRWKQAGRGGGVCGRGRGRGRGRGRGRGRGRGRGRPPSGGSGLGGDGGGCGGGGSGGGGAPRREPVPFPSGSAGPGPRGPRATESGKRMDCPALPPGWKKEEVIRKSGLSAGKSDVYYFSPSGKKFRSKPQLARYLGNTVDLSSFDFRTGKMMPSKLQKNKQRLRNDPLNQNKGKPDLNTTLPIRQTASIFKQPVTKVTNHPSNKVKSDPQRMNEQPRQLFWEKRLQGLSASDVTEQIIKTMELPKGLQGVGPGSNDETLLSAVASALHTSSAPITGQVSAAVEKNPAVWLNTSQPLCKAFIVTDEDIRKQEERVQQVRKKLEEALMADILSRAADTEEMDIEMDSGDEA
PLC-beta3 inh = PLC-beta3 (human) inhibition, primary screen; Q01970; Purified PLC-beta3, fluorogenic substrate, fluorescence; inhibition, % at 12.2 µM; 370,000 tested, 0.18% active; AID 720704; in the data active means inhibition above about 11%;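 further: 0% = median of compound wells on plate and 100% = full blocker control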
UHRF1 MBD2 ctr = blocks human UHRF1 binding to methylated DNA | UHRF1 binding to methylated oligo, TR-FRET | inhibition, % at 4.4 µM | 370,000 tested, 0.75% active | AID 687016; in the data active means inhibition above about 21%;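 further: UHRF1 SRA domain binding a hemimethylated CpG hairpin DNA probe; 0% = median of test compound wells and 100% = reference inhibitor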
LEDGF integ inh = blocks HIV-1 LEDGF/p75-dependent DNA integration | TR-FRET IN-LEDGF/p75 DNA integration, Eu/Cy5 | inhibition, % at 3.7 µM | 370,000 tested, 0.64% active | AID 743269;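 active means inhibition above the screen-wide mean plus 3 SD, cut at about 13% in these data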;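 further: signal is the Cy5 over europium emission ratio at 671 and 618 nm; 0% = plate median of compound wells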
* = called active by the depositor; i = inactive. An excerpt weighted towards active compounds, which were near 2.4% of everything screened.

SMILES	PLC-gamma1 inh	MBD2 DNA inh	PLC-beta3 inh	UHRF1 MBD2 ctr	LEDGF integ inh
COCC1CCN(C(=O)CCc2nnc(C3(c4ccc(Cl)cc4)CCC3)o2)CC1	12*	-4	2	3	2
NC(=O)C[n+]1ccc(/C=N/O)cc1	-2	6	0	26*	2
Cn1nc(-c2ccccc2)cc1NC(=O)Nc1ccc(C(C)(C)C)cc1	0	8	-6	29*	2
Cc1cc(C)nc(NCC(O)CNc2ccccc2Cl)n1 (stereo not drawn)	2	9	2	23*	-1
CC(=O)Nc1ccccc1OCC(=O)NC(C)c1ccccc1 (stereo not drawn)	-1	2	1	22*	-1
O=C(NCCN1CCC(Cc2ccccc2)CC1)C1CCCN(S(=O)(=O)c2ccc([N+](=O)[O-])cc2)C1 (stereo not drawn)	4	2	2	0	-4
CC(C)C[C@H]1COc2cc(Br)ccc2S(=O)(=O)N1Cc1cn(Cc2ccc(F)cc2)nn1	-2	-6	2	-4	0
O=C(NCCCCCCNC(=O)OCc1ccccc1)OCc1ccccc1	0	-5	0	0	2
O=C(OC1CCN(c2ncc(C(F)(F)F)cc2Cl)CC1)c1cccc(C(F)(F)F)c1	1	-6	2	-1	3
C[C@]12CCC(=O)C=C1CC[C@@H]1[C@@H]2[C@@H](O)C[C@@]2(C)[C@H]1CC[C@]2(O)C(=O)CO	0	-4	1	-2	1
Cc1ccc(CN(Cc2ccco2)C(=S)NCC(=O)O)cc1	6	6	1	22*	0
O=C(Nc1nc2c(Br)cccc2s1)c1ccc2c(c1)OCCO2	-30	-1	-43	0	-4
Cn1c(SCC(=O)Nc2sccc2C#N)nnc1C1CC1	-1	1	-9	27*	1
CN1Cc2cc(C(=O)c3ccccc3O)cnc2NC1=O	-16	-1	-29	2	2
CCc1ccc(O)c(N=Cc2ccccc2O)c1	-2	-4	-5	32*	3
Cc1c(C(c2ccc(Br)cc2)c2c(C)n(C)n(-c3ccccc3)c2=O)c(=O)n(-c2ccccc2)n1C	-2	0	-4	0	-5
CCCCCCn1c(-c2ccc(Cl)cc2Cl)csc1=Nc1ccccc1	-2	0	2	-1	-2
Oc1cccc(N2CCN(c3cccc(O)c3)CC2)c1	0	1	-5	0	-2
O=C(NC1CCCC1)c1ccccc1OCc1ccccc1	-1	0	-6	39*	2
CCCCn1c(N)c(N(CCOC)C(=O)C2CCN(S(=O)(=O)c3ccc(Cl)cc3)CC2)c(=O)[nH]c1=O	-4	7	-10	24*	3
CCCC(=O)Nc1cc(S(=O)(=O)N2CCCCC2)ccc1N1CCOCC1	7	4	0	21*	4
COc1ccccc1Cc1c(-c2ccccc2)nc2c3ccccc3ccn12	-12	5	-20	5	0
COc1cc(CN(C)CCc2ccccn2)cc(OC)c1OC	0	3	3	2	3
O=S1(=O)c2c(cccc2N2CCSCC2)Oc2ccccc2CN1Cc1cn(Cc2ccccc2C(F)(F)F)nn1	-6	3	-11	5	7
Cc1ccc(Cn2cc(CN(C(C)(C)C)S(=O)(=O)c3ccc(F)cc3Br)nn2)cc1	8	6	0	0	-4
SMILES	PLC-gamma1 inh	MBD2 DNA inh	PLC-beta3 inh	UHRF1 MBD2 ctr	LEDGF integ inh
O=C(COC(=O)/C=C/C(=O)N1CCN(c2ccccc2)CC1)NCc1ccc(F)cc1	-1	-2	-4	64*	-4
CCOC(=O)C1=C(C)N(c2ccc(OC)cc2)C(=O)/C1=C\c1cccs1	3	8	4	25*	2
COC(=O)C1=C(C)N(Cc2ccccc2C(F)(F)F)C(=NCc2ccc3c(c2)OCO3)NC1c1ccccc1C(F)(F)F (stereo not drawn)	4	-2	11*	3	8
CN1CCN(c2ccc(S(=O)(=O)N3CCOCC3)cc2NC(=O)CC(C)(C)C)CC1	-5	1	-12	61*	0
COCCN(C(=O)CSc1ncccn1)c1c(N)n(Cc2ccccc2)c(=O)[nH]c1=O	-2	-1	-3	-1	-1
CC1CCN(CC(=O)N2c3ccccc3CC2C)CC1 (stereo not drawn)	0	-1	-2	10	-4
Cc1cc(/C=c2\sc3nc4ccccc4n3c2=O)c(C)n1-c1ccc(C(=O)O)cc1	-10	4	-9	4	1
COc1ccc(NC(=O)N2CCCC2C(=O)Nc2ccccc2F)cc1 (stereo not drawn)	0	8	-8	0	-1
COCCNC(=O)CCc1nnc(C2(c3ccc(Cl)cc3)CCC2)o1	3	-5	3	-3	0
CCOc1cccc(-c2nn3c(-c4cccc(C)c4)nnc3s2)c1	-3	7	4	2	1
CC1S/C(=N/N=C/c2cccs2)NC1=O (stereo not drawn)	-3	1	-4	-2	1
COC(=O)C1=C(C)N(Cc2ccc(C(F)(F)F)cc2)C(=NCc2ccc3c(c2)OCO3)NC1c1ccccc1C(F)(F)F (stereo not drawn)	4	1	6	2	1
COCCCNCCCCOc1ccc(OCc2ccccc2)cc1	4	1	3	4	1
COCCN(C(=O)CSc1ncn[nH]1)c1c(N)n(Cc2ccccc2)c(=O)[nH]c1=O	3	4	0	27*	5
CC(C)N1CCC(N2CCN(Cc3cccc4nonc34)CC2CCO)CC1 (stereo not drawn)	-5	-2	-2	79*	-13
O=C1CC2(CCN(C(=O)c3ccc(F)cc3)CC2)Oc2ccccc21	-25	-3	-31	2	40*
CCN(CC)c1ccc(NC(=O)C2CC(=O)N(Cc3ccccc3)C2)cc1 (stereo not drawn)	2	0	-4	-4	2
CC(=O)N1CCN(c2ccc(S(=O)(=O)N3CCOCC3)cc2[N+](=O)[O-])CC1	10.0*	-8	10	4	7
Cc1cc(C)c2nc3sc(=Cc4ccc(-c5ccccc5C(=O)O)o4)c(=O)n3c2c1	-4	7	-6	24*	9
O=C(c1cccc(Oc2ccccc2)c1)N1CCC(Oc2cccnc2)CC1	0	-3	-1	-3	2
Cc1ccc(N2C(=O)NC3(CCCCC3)C2=O)cc1	3	11	0	23*	-4
O=C(CSc1nnc(-c2cccs2)o1)c1cccc([N+](=O)[O-])c1	-12	-3	-13	0	2
CCOc1cc(NC(=O)c2ccco2)c(OCC)cc1NC(=O)CCc1ccccc1OC	-9	0	-12	-1	15*
O=C1CCC2(CCC(c3ccccc3)CC2)N1CC[C@@H](O)c1ccccc1 (stereo partly drawn)	-2	-6	-2	-2	0
Cc1ccc(C)c(N2C(=N)S/C(=C\c3ccc(-c4ccccc4C(=O)O)o3)C2=O)c1	-231	11	-258	21*	-4

From PubChem
